Hits are enriched below; roughly 4.8% of the tested compounds scored in any of these assays.
SMARCA2 act – increases SMARCA2 function in MMTV reporter cells. activation, % at 9.1 µM. AID 652017. hit rate 1% among 370,000. MG213 cells, MMTV-luciferase reporter, dexamethasone, overnight; in the data active = activation above about 7.8%
ssDAF12 agonist – activates DAF-12 receptor from parasite S. stercoralis; HEK293 ssDAF-12/GRIP1 lit1-tk-luc reporter, luminescence; % of 3 µM dafachronic acid response; activation, % at 6.8 µM; hit rate 1% among 370,000; AID 652126;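 active = activation above the mean over all tested compounds plus 3 SD, cut at about 0.9% in these data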
hgDAF12 agonist – agonists of H. glycines DAF-12 nuclear receptor; AID 687014; hit rate 1.8% among 370,000; activation, % at 6.8 µM; HEK293 GAL4-hgDAF12 UAS-luciferase reporter, agonist luminescence; normalized to butyrate control;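 active = activation above a cutoff set at the mean of all screened compounds plus 3 SD, cut at about 10% in these data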
DAX1 inh-1 – inhibits human nuclear receptor DAX1; HEK293 Gal4-DAX1 luciferase reporter, luminescence; P51843; hit rate 0.99% among 340,000; inhibition, % at 6.75 µM;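 active = inhibition above the mean over all tested compounds plus 3 SD, cut at about 4.2% in these data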;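 also: inhibition shows as a rise in luminescence from relieved DAX1 repression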
Target sequence (P51843 207-470 limits assumed): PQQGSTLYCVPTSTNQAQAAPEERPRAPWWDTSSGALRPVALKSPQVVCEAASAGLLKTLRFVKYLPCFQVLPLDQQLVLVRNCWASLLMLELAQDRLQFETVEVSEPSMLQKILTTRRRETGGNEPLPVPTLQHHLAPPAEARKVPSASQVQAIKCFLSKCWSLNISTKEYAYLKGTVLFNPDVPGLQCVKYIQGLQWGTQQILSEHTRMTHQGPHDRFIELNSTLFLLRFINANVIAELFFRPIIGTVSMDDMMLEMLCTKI
DAX1 inh-2 – blocks DAX1 repression of SF-1 activated StAR promoter; HEK293T StAR-luciferase reporter, SF-1/DAX-1 repression relief; inhibition, % at 6.8 µM; hit rate 1.1% among 370,000; AID 652010;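 active = inhibition above the mean over all tested compounds plus 3 SD, cut at about 3.6% in these data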;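 also: higher inhibition means more luminescence from relief of DAX-1 repression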
hcDAF-12 act – activates DAF-12 receptor from parasite H. contortus; HEK293 hcDAF-12 lit1-tk-luc reporter, luminescence; 0% DMSO, 100% Δ7-dafachronic acid; activation, % at 6.8 µM; hit rate 1.4% among 370,000; AID 652067;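 active = activation above the mean of all tested compounds plus 3 SD, cut at about 5.5% in these data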
SMARCA2 conf – SMARCA2 activation, confirmation screen; MG213 cells, MMTV-luciferase with dexamethasone, luminescence, overnight; MG213 cells expressing E1A, Rb sequestered; DMSO wells 0%, reference activator 100%; activation, % at 9.1 µM; shares compounds with SMARCA2 act; hit rate 30% among 3,500;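 active = activation above its plate's cutoff, the mean activation of tested wells plus 3 SD, cut at about 7.9% in these data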
VP16 Luc act – GAL4-VP16 reporter activation counter-screen; shares compounds with SMARCA2 act; HEK293 GAL4-VP16 pG5luc reporter, luciferase luminescence; scaled: DMSO wells 0%, SAHA wells 100%; activation, % at 9.1 µM; hit rate 41% among 3,500; AID 686939;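 active = activation above the solvent-only control well mean plus 3 SD, averaged across control plates, cut at about 5.2% in these data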
Of the large screens only hits and unclear results are named; the others gave an inactive call (follow-up assays come after a bar, where shown).

Cc1ccc(C(=O)Nc2nc(-c3cccnc3)cs2)o1	none
Cc1cccc(-c2nnc(-c3ccc4ccccc4c3)o2)c1	SMARCA2 act 10.5, hgDAF12 agonist 11.6, DAX1 inh-1 4.3, DAX1 inh-2 3.6 | SMARCA2 conf inactive | VP16 Luc act inactive
COc1cc(C)c(C(=O)Oc2cc(C)c(C(=O)O)c(O)c2C)c(O)c1C(=O)O	none
CCCCCn1nnnc1C1c2ccccc2OCC(=O)N1Cc1ccco1 (centres undefined)	SMARCA2 act 10 (no result: DAX1 inh-1) | SMARCA2 conf inactive | VP16 Luc act inactive
Cc1c(C)c2c(OCC(=O)NCc3cccnc3)cc3c(c2oc1=O)CCC(C)(C)O3	none
CCOc1c(CNCCCSc2nc(C)cc(C)n2)cccc1OC	none
Cc1ccc(-c2nc3ccccn3c2NCc2ccc3c(c2)OCO3)cc1	SMARCA2 act 10.5 | SMARCA2 conf 8.2 | VP16 Luc act inactive
COc1ccc(OCC(=O)N/N=C(\C)CC(=O)Nc2ccc(OC)cc2[N+](=O)[O-])cc1	SMARCA2 act 8.7 | SMARCA2 conf inactive | VP16 Luc act inactive
C=CCN(CC=C)C(=S)NC(=O)c1ccc(-c2ccccc2)cc1	SMARCA2 act 8.0 | SMARCA2 conf inactive | VP16 Luc act inactive
COc1ccc(N2CC(C(=O)Nc3cc(C)on3)CC2=O)cc1 (centres undefined)	SMARCA2 act 8.0 | SMARCA2 conf inactive | VP16 Luc act inactive
CC1(C(=O)NS(=O)(=O)c2cccc(F)c2)CCN1C(=O)CCC1CCCC1 (centres undefined)	none (no result: DAX1 inh-1)
CCOc1ccc(C(=O)/C=C/Nc2ccc(S(=O)(=O)N=C(N)N)cc2)cc1	SMARCA2 act 8.1 | SMARCA2 conf inactive | VP16 Luc act inactive
COc1cccc(CN2CC(C(=O)N3CCCC3)CCC2=O)c1 (centres undefined)	none
Cc1ccc(Cl)cc1N1CCN(C(=O)c2cc3c(=O)n(C)c4ccccc4c3n2C)CC1	none
CCCCN1CC(N2CCCCC2)CS1(=O)=O (centres undefined)	none (no result: DAX1 inh-1)
CSc1ccccc1OCc1cc(C(=O)N(C)Cc2ccc(C)o2)no1	none
O=C(CCCc1ccccn1)c1ccc(-c2ccccc2)cc1	SMARCA2 act 8.6, ssDAF12 agonist 0.9 | SMARCA2 conf inactive | VP16 Luc act 6.4
O=C(Nc1nnc(-c2cccnc2)s1)c1cnc2ccccc2c1	SMARCA2 act 8.0 (no result: DAX1 inh-1) | SMARCA2 conf inactive | VP16 Luc act inactive
CCCCNC(=O)CSc1nc2ccccc2c(=O)n1CC1COc2ccccc2O1 (centres undefined)	none
O=C(NC(=S)/C(=C1\CCCCCN1)[N+](=O)[O-])c1ccccc1	none (no result: SMARCA2 act, ssDAF12 agonist, hgDAF12 agonist, DAX1 inh-2, hcDAF-12 act)
CC(=O)N(C(C)=O)c1ncn(C)c1S(=O)(=O)Nc1ccccc1	none
CCN(C(=O)CSc1n[nH]c(-c2cc(Cl)ccc2OC)n1)C1CCS(=O)(=O)C1 (centres undefined)	none
O=S(=O)(CCc1ccccc1)CS(=O)(=O)CCc1ccccc1	none
C[C@H](NC(=O)c1cc2cc(Cl)ccc2n1C)C(=O)N[C@@H](Cc1ccccc1)C(=O)O	none
COc1ccc(-c2cc(C(=O)N3CCCCC3)no2)cc1OC	SMARCA2 act 8.7 | SMARCA2 conf inactive | VP16 Luc act 5.3
CCOC(=O)c1c(CN(C)C)n(C)c2c(O)c(N=NC(N)=O)c3ccc(Br)cc3c12	SMARCA2 act 9.1 | SMARCA2 conf inactive | VP16 Luc act 6.3
OCC1OC(n2cnc3c(SCc4ccccc4)ncnc32)C(O)C1O (centres undefined)	SMARCA2 act 8.7 | SMARCA2 conf 13.3 | VP16 Luc act inactive
COc1ccc(COc2ccsc2C(=O)Nc2ccc(Cl)c(Cl)c2)cc1	SMARCA2 act 11 | SMARCA2 conf inactive | VP16 Luc act inactive
COc1ccc(C2CC2C(=O)c2ccccn2)cc1 (centres undefined)	SMARCA2 act 8.6 | SMARCA2 conf inactive | VP16 Luc act inactive
COc1ccc(NC(=O)c2cccnc2)cc1	none
Cc1ccnc(NC(=O)CNC(=O)c2ccc(C)s2)c1	SMARCA2 act 9.8, DAX1 inh-2 4.0 | SMARCA2 conf inactive | VP16 Luc act 6.7
CCCCn1c(N)c(N(C)C(=O)c2c(C)nn(-c3ccccc3)c2C)c(=O)[nH]c1=O	none
CCCC(=O)Nc1nc2ccc(NC(=O)c3ccc(Br)o3)cc2s1	none

From PubChem
